# Bioassay records: PubChem BioAssay, National Center for Advancing Translational Sciences (NCATS)
# Only some compounds are listed: those with a hit (about 8.8% of all), similar ones and a draw of the others.
# IL1B secr inh – qHTS for Inhibitors of Inflammasome Signaling: IL-1-beta AlphaLISA Primary Screen. THP-1 LPS/ATP IL-1B secretion, AlphaLISA, 16 h; hits give low values. activity change, % at 57.5 µM. actives 4.7% (n = 360,000). AID 743279, 2014; in the data active = activity change below about -50%; inconclusive = mostly about -30% to -49%
#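 Secreted IL-1B measured by AlphaLISA bead assay after 16 h compound exposure of THP-1 cells; compounds (final up to 57.5 uM) added 1 h before LPS (250 ng/mL) and ATP (1.25 mM) stimulation; lower signal means less secretion.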
# HT1080 IDH1KD tx – qHTS for induction of synthetic lethality in tumor cells producing 2HG: qHTS for the HT-1080-IDH1KD cell line; AID 686971, 2013; actives 2% (n = 360,000); Potency, µM (top dose mostly 46.1 µM), for inactives: top-dose activity, negative = toxicity, usual class: cytotoxic; HT-1080 IDH1 knockdown viability, ATP luminescence, 48 h;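 also: potency is read from the fitted curve at half-maximal effect; 0% = DMSO wells and -100% = cell-free medium wells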
#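 CellTiter-Glo luminescence after 48 h compound exposure at 37 degrees C of IDH1-knockdown HT-1080 cells in 5% FBS RPMI. %Activity scaled between DMSO wells and cell-free media wells, with curves fitted and assigned curve classes.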
# KB-3-1 cytotox – qHTS assay for MDR1-selective chemotherapeutics: Primary screen using the parental adenocarcinoma cell KB-3-1; KB-3-1 viability, CellTiter-Glo ATP luminescence, 72 h; actives 1.4% (n = 400,000); Potency, µM (titrated, usually from 46.1 µM), hits mostly cytotoxic; also: potency is read from the fitted curve at half-maximal effect; nearly all actives have a fitted effect of over 60% in size
#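 Here the drug-naive KB-3-1 line serves as comparator for MDR sub-line selectivity; cells received compound titrations, 72 h at 37 °C, then CellTiter-Glo readout.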
# KB-V1 cytotox – qHTS assay for MDR1-selective chemotherapeutics: Primary screen using the drug-selected MDR subline cells KB-V1; KB-V1 MDR cells viability, CellTiter-Glo, 72 h; Potency, µM (series often up to 46.1 µM), actives largely listed as cytotoxic; actives 3.4% (n = 400,000); AID 1347076, 2019; also: potency is read from the fitted curve at half-maximal effect; nearly all actives have a fitted effect of over 60% in size
#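 qHTS viability screen in drug-selected KB-V1 MDR cells: 72 h compound treatment at 37 degrees C, ATP luminescence end point.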
# HT1080-NT tox – qHTS for induction of synthetic lethality in tumor cells producing 2HG: qHTS for the HT-1080-NT fibrosarcoma cell line; HT-1080-NT fibrosarcoma viability, CellTiter-Glo ATP luminescence, 48 h; Potency, µM (doses to about 46.1 µM), for inactives: at the highest dose activity, negative = less viability, hits mostly cytotoxic; actives 1.6% (n = 360,000); AID 686970, 2013;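 also: NT is the 2HG producing partner of a matched IDH1 knockdown line; potency is read from the fitted curve at half-maximal effect; 0% = DMSO-treated cells and -100% = media-only wells without cells; nearly all actives have a fitted effect of over 55% in size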
#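 Viability of the 2HG-overproducing fibrosarcoma line after 48 hours of compound exposure at 37 degrees C was determined by luminescence with CellTiter-Glo, and concentration-effect curves were then fitted and categorized.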
# * = called active by the depositor; i = inactive; ? = inconclusive; · = not tested or not shown. Unless noted, calls follow the shape of the dose curve; as a rule, active = well fitted curve in the direction sought with a large enough effect; inconclusive = small, poorly fitted or top-dose-only effect, or another doubt; inactive = no such curve, though single readings can be large; an effect the other way counts as inactive or inconclusive. Unless noted, % is scaled to controls: 0 for no effect and ±100 for the full control effect.
SMILES,IL1B secr inh,HT1080 IDH1KD tx,KB-3-1 cytotox,KB-V1 cytotox,HT1080-NT tox
COc1ncccc1-c1cc2nc(NCCCN(C)C)n(C)c(=O)c2s1,-4,-27%,i,i,-23%
O=c1[nH]c2ccc(S(=O)(=O)N3CCN(c4ccc(F)cc4)CC3)cc2o1,30,2%,i,i,5%
CC(C(=O)N1CCN=C1c1ccccc1)N1C(=O)c2ccccc2C1=O (configuration not stated),8,9%,i,i,6%
c1ccc(-c2nc(N3CCCCCC3)c3ccccc3n2)nc1,-84*,?,3.7µM*,?,-28%
CCOC(=O)c1ccc(NCc2ccc3c(c2)OCO3)cc1,-14,5%,i,21µM*,19%
CN(C)c1ccc(Nc2ccc([N+](=O)[O-])cn2)cc1,-6,0%,i,i,-2%
Nc1ncc(-c2ccccc2)c(-c2ccc(OCc3ccccc3)cc2O)n1,-103*,?,?,i,?
O=C(Nc1ccccc1)[C@@H]1CC=C[C@@H]2CCN(C3CC3)C(=O)[C@@H]21,·,·,i,i,·
Cc1ccc(NC(=O)c2ccccc2)cc1,?,-5%,i,i,-6%
CCOc1ccc(-c2cc(CCCC(=O)Nc3cccc(OC)c3)no2)cc1,35,18µM*,?,?,?
C[n+]1c2n(c3ccccc31)N=C(c1ccc(-c3ccccc3)cc1)CS2,?,?,i,i,?
CC(C)Cn1c(N)c(C(=O)COC(=O)c2ccc(Br)cc2)c(=O)n(C)c1=O,?,-23%,15µM*,i,-12%
O=C(NCc1ccccc1Cl)c1ccc(Cn2cc(C(F)(F)F)ccc2=O)cc1,12,0%,i,6.5µM*,-4%
COc1ccc(-c2cnc3c(NC(C)=O)cc(-c4ccccc4CN(C)C)cn23)cc1OC,-22,?,i,i,?
O=C(Oc1ccc(Cl)c2cccnc12)N1CCOCC1,0,3%,i,i,-2%
O=C(c1cnc2ccc3ccccc3c2c1)c1cc(F)ccc1O,28,8.2µM*,?,3.7µM*,16µM*
COc1ccc(-n2nc(C(=O)Nc3ccc(Cl)cn3)c3c4ccccc4n(C)c3c2=O)cc1Cl,·,·,i,?,·
C=CCC[C@@H](Cc1ccc(F)cc1)C(=O)OC[C@@H](Cc1c[nH]c2ccccc12)NC(=O)[C@@H](CC=C)CC(=O)NCCO,-65*,-29%,i,i,-28%
C=CCNc1ncnc2c1ncn2[C@H]1CN(Cc2cccc3ccccc23)C[C@@H](CO)O1,-1,1%,i,i,-10%
C[n+]1c2n(c3ccccc31)N=C(c1ccccc1)CS2,?,?,2.9µM*,i,?
COC(=O)c1cc(C)nc(Nc2nc(C(N)Cc3ccc(Cl)cc3)cs2)n1 (configuration not stated),-68*,?,?,?,-10%
COc1ccc(OC)c(C2CC(=O)c3c([nH]c(C(=O)OC(C)C)c3C)C2)c1 (configuration not stated),10,3.3µM*,0.46µM*,0.52µM*,5.8µM*
Cc1c(C)c2cc(Cl)c(OCC(=O)NC3CC(C)(C)NC(C)(C)C3)cc2oc1=O,-16,15%,i,i,10%
CCCCS/C(N)=N/N=C/c1ccccc1O,-29,0%,i,i,-4%
COCCNc1c(-c2cc3ccc(C)c(C)c3[nH]c2=O)nc2ccccn12,-59*,6%,i,?,9%
SMILES,IL1B secr inh,HT1080 IDH1KD tx,KB-3-1 cytotox,KB-V1 cytotox,HT1080-NT tox
Cc1nc(-c2ccc(NC(=O)c3ccco3)cc2)cs1,-11,?,?,i,?
CC(=O)c1ccc(Oc2cc(C)nc(NCc3ccccc3)n2)cc1,21,5%,?,16µM*,-2%
COc1ccc(C(CNC(=O)c2cccc(N(C)C)c2)N2CCCC2)cc1 (configuration not stated),-15,0%,i,i,1%
Cc1cc2nc(CCN(C(=S)NCC3CCCO3)C3CCCC3)[nH]c2cc1C (configuration not stated),-52*,4%,i,i,8%
O=C(Nc1ccc(S(=O)(=O)N2CCCCC2)cc1)c1ccc(CN2CCOCC2)cc1,-30,·,7.3µM*,2.1µM*,·
COc1ccc2nc(NC(=O)c3cnccn3)sc2c1,-4,7.9µM*,i,?,11µM*
CN(C)c1ccc(CNS(=O)(=O)c2ccc3[nH]c4c(c3c2)CCCCC4)cc1,·,·,?,16µM*,·
COc1cc(Nc2c3ccccc3nc3ccccc23)cc(OC)c1OC,-95*,?,?,?,10µM*
CCOc1ccc(-n2c(=O)c3c(C)c(C)sc3n(Cc3c(F)cccc3Cl)c2=O)cc1,·,·,i,i,·
Cc1cc(C)cc(OCC(=O)N/N=C/c2ccc([N+](=O)[O-])o2)c1,-64*,-12%,i,?,-10%
Cc1ccc(NC(=O)CCCSc2ccccc2)cc1S(=O)(=O)N1CCOCC1,-52*,-1%,i,?,-22%
O=C1/C(=C/c2ccc(Cl)cc2)SC(=S)N1CCC(=O)N1CCCCC1CCO (configuration not stated),-27,-4%,i,i,0%
Cc1ccc(SCC(=O)NNC(=O)CNC(=O)c2ccccc2F)cc1,12,7%,i,i,-1%
Cc1cccc2c1N(C(=O)c1ccco1)C(C)(C)c1ssc(=S)c1-2,-4,0%,i,?,-1%
COc1ccc(Cc2ccccc2C(=O)O)cc1,1,11%,i,i,0%
COc1ccc(-c2cc(=O)oc3cc(OCC(=O)NCC4CCC(C(=O)O)CC4)ccc23)cc1 (configuration not stated),-1,-5%,i,i,-1%
CCc1ccc(/C=C/C(=O)c2cc(Br)ccc(=O)c2O)cc1,-1,?,?,10µM*,21µM*
CC1=C(C(=O)OC(C)C)[C@@H](c2ccc(C)o2)NC(=O)N1,-17,14%,i,i,16%
COc1ccc(CC(C)N2CCN(c3cccc(C(F)(F)F)c3)CC2)cc1OC (configuration not stated),-20,?,i,18µM*,?
COc1ccc(CNC(=O)c2cnc(N(C)C)nc2)cc1,·,·,i,i,·
CCOC(=O)c1[nH]c(C)c(C(=O)NC(CC)Cc2ccccc2)c1C (configuration not stated),·,·,i,?,·
CCCOC(=O)CSC1=C(C#N)C(c2ccc3c(c2)OCO3)CC(=O)N1 (configuration not stated),-11,?,?,i,?
O=C1/C(=C/c2cccc(F)c2)Oc2cc(O)ccc21,-79*,-13%,i,i,-18%
CC(=O)Nc1nonc1-c1nnc(SCC(=O)Nc2cc(Cl)ccc2C)n1C,·,·,i,i,·
